Screening data from PubChem BioAssay.
KAT2A inh: blocks human GCN5L2 histone acetyltransferase. Q92830. GCN5L2 HAT assay, ThioGlo1 CoA-SH fluorescence. Potency, µM (doses to about 58.9 µM), for inactives: at the highest dose activity change, negative = inhibition, actives largely listed as inhibitors. actives 0.21% (n = 390,000). AID 504327
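GCN5L2 (20nM final) in 50mM HEPES, 0.1mM EDTA pH 7.5, 0.01% Tween-20 was preincubated 15 min at room temperature with compound, then given ThioGlo1 (50uM), H3(1-25) peptide (75uM) and acetyl-CoA (70uM); CoA-thiol fluorescence (Ex340/Em540) was read at 0 and 20 min.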
TDP1 block: blocks human tyrosyl-DNA phosphodiesterase 1. Q9NUW8. recombinant TDP1, AlphaScreen DNA substrate cleavage. Potency, µM (series often up to 130 µM), for inactives: at the top dose activity change, negative = inhibition, hits mostly inhibitors. actives 0.28% (n = 350,000); further: nearly all actives have a fitted effect of over 40% in size
Target sequence (Q9NUW8 whole entry, looked up): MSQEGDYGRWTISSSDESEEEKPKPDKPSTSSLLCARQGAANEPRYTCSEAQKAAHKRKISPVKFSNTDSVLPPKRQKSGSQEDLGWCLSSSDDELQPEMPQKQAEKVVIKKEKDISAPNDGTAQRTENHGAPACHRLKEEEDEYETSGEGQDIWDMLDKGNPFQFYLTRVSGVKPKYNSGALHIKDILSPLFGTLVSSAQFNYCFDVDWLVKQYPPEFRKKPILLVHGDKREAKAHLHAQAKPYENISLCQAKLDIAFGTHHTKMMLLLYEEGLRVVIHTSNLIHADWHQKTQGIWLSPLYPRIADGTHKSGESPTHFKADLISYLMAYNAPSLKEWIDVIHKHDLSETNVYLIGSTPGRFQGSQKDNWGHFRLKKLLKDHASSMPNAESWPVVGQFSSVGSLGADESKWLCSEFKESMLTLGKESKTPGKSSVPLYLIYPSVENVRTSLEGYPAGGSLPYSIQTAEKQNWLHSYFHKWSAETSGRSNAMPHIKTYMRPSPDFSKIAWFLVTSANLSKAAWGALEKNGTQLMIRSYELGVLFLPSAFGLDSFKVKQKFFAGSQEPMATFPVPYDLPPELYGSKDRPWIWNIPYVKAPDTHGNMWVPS
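Signal: AlphaScreen proximity between streptavidin donor and anti-FITC acceptor beads on intact substrate. Reaction: Tdp1 1 nM, substrate 15 nM final, 5 min RT after 15 min compound preincubation.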
DT40 TDP1 no CPT: qHTS for Inhibitors of human tyrosyl-DNA phosphodiesterase 1 (TDP1): qHTS in cells in absence of CPT | DT40 Tdp1-/- hTDP1 cells, no CPT, ATP luminescence, 48 h | Potency, µM (doses to about 46.2 µM), without a hit: at the top dose activity change, negative = growth inhibition, usual class: inhibitors | actives 15% (n = 420,000) | AID 686978, 2013; further: nearly all actives have a fitted effect of over 55% in size
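Cells were dispensed at 400 per well, compounds added by pin tool, plates incubated ≥48 hr at 37 °C, then CellTiter-Glo added for 30 min at room temperature before luminescence reading. Line: DT40 Tdp1-/- complemented with hTDP1; camptothecin omitted.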
DT40 TDP1 CPT: growth inhibition of DT40 Tdp1-/-;hTDP1 cells with camptothecin (screen for TDP1 inhibitors); chicken DT40 Tdp1-/-;hTDP1 cells + 20 nM CPT, ATP luminescence, 48 h; Potency, µM (highest dose often 46.2 µM), inactives show top-dose activity change, negative = growth inhibition, actives largely listed as inhibitors; actives 12% (n = 420,000); AID 686979; further: nearly all actives have a fitted effect of over 55% in size
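Cell growth measured by CellTiter-Glo luminescence after a minimum 48 h, 37 C compound exposure with 20 nM CPT in Tdp1-knockout DT40 cells stably expressing hTDP1, seeded 400/well; qHTS titration format.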
VDR inhibitor: vitamin D3 receptor (human) inhibition. AID 504847. actives 0.93% (n = 400,000). P11473. VDR-SRC2-3 peptide fluorescence polarization, 2 h. Potency, µM, inactives show max response, negative = inhibition, actives largely listed as inhibitors
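VDR–SRC2-3 interaction, FP format. Cmpds 23 nl via pintool, brief spin, 2 h ambient incubation.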
PLK1 PBD inh: blocks phosphopeptide binding to human PLK1 polo-box domain; AID 720504; actives 2.8% (n = 360,000); P53350; Potency, µM, for inactives: max response, negative = inhibition, usual class: inhibitors; Plk1 PBD binding of FITC phosphopeptide, fluorescence polarization; further: series mostly up to about 57 µM; nearly all actives have a fitted effect of over 65% in size
* marks the source's active call; other numbers are inactive results; ? = inconclusive; . = no result shown; [ ] = remark or other dose. Most compounds without a hit are left out; they make up all but 18% or so of the library. The call rests on the fitted dose curve; in most records, active means well fitted curve in the direction sought with a large enough effect; inconclusive means small, poorly fitted or top-dose-only effect, or another doubt; inactive means no such curve, though single readings can be large; an effect the other way counts as inactive or inconclusive. On the % scale 0 is the no-effect control and ±100 the full control effect; potency means the concentration at half of the fitted maximal effect.

SMILES	KAT2A inh	TDP1 block	DT40 TDP1 no CPT	DT40 TDP1 CPT	VDR inhibitor	PLK1 PBD inh
O=C(CSc1nnc(-c2ccc(Cl)cc2)o1)N1CCOCC1	-3%	3%	?	-12%	17%	1%
COc1ccccc1CCCNC(=O)C1CCC(=O)N(Cc2ccccc2F)C1 (stereo not given)	-5%	3%	?	?	-15%	-14%
Cc1c(Cl)cccc1NC(=O)c1cnc2sc(N3CCOCC3)nn2c1=O	0%	6%	?	-27%	-2%	.
O=C(c1ccc2c(c1)OCO2)C1CCCN(Cc2ccccc2OC(F)F)C1 (stereo not given)	-13%	0%[56.1 µM]	?	16µM*	5%	-4%
c1cnc2ccc3c(c2c1)COCO3	.	.	-13%	-22%	-14%	-4%
Cc1ccccc1NC(=O)COC(=O)CCc1ccccc1	-6%	-1%	-29%	?	-11%	6µM*
Cc1cccc(-c2noc(CN(C(=O)/C=C/c3ccccc3Cl)C(C)C)n2)c1	-9%	0%	?	18µM*	-16%	-12%
Cc1ccc([C@H]2C[C@@H](n3cc(COC(=O)c4ccccc4)nn3)[C@H](O)CN2Cc2cccs2)cc1	.	.	21µM*	?	.	-1%
Cc1ccc(-c2nc3ccccn3c2Nc2ccccc2C)o1	.	8%	16µM*	?	?	.
COc1cc(C=C2C(=O)c3ccccc3C2=O)cc(OC)c1	-22%	-4%	-30%	-7%	?	1.1µM*
COc1cc(/C=N/NC(N)=S)ccc1OCC(=O)Nc1ccc(C)cc1	-6%	-4%	-27%	?	-27%	-27%
O=C(Nc1ccc(Cl)cc1F)C1CCN(S(=O)(=O)c2cccc3nonc23)CC1	-19%	12%	-18%	4%	-5%	-8%
COc1ccc(-n2cc(CNC(C)c3ccncn3)c(-c3cccc(F)c3)n2)cc1 (stereo not given)	-4%	3%	26µM*	?	13%	-9%
CN1C(=O)CC(C(=O)Nc2ccccc2F)SC1=Nc1ccc2c(c1)OCO2 (stereo not given)	2%	-2%	-15%	17%	7%	5%
O=C(COc1ccccc1)NCCc1csc(-c2ccc(Cl)cc2)n1	-1%	3%	?	?	7%	.
C[C@H]1CCCCO[C@@H](CN(C)S(=O)(=O)c2ccc(F)cc2)[C@@H](C)CN([C@@H](C)CO)C(=O)c2cc(NC(=O)Nc3ccc4c(c3)OCO4)ccc2O1	.	.	9.2µM*	18µM*	.	-16%
CCOc1ccc2c(c1)n([O-])c1c([n+]2=O)CCCC1	-26%	-2%	?	13µM*	-11%	-22%
O=C(c1cccs1)N(c1ccc(Br)cc1)C1C=CS(=O)(=O)C1 (stereo not given)	0%	5%	-13%	?	37%	-8%
CCS(=O)(=O)c1nc(S(=O)(=O)c2ccc(Cl)cc2)c(N2CCc3ccccc3C2)s1	-10%	3%	?	?	-17%	1%
COc1ccc(NC(=O)Nc2ccc3c(c2)OCO3)c(C)c1	-4%	-3%	-15%	-5%	16%	-3%
Fc1ccc(NC(=S)N2CCCN(c3ccc(C(F)(F)F)cn3)CC2)c(F)c1	-2%	0%	18µM*	16µM*	-1%	-5%
O=C(N/N=C/c1ccsc1)c1cc2ccccc2o1	-7%	79µM*	-3%	7%	4%	3%
COc1ccc(-c2noc(CCC(=O)Nc3ccc4c(c3)OCCO4)n2)cc1	-3%	0%	15µM*	16µM*	1%	-4%
O=C(N/N=C/c1ccccc1F)c1ccccc1OCc1ccccc1	-5%	.	21µM*	?	-11%	1%
Cc1cccc(/N=C/c2sc3ccccc3c2O)n1	-4%	6%	?	-22%	?	-23%
SMILES	KAT2A inh	TDP1 block	DT40 TDP1 no CPT	DT40 TDP1 CPT	VDR inhibitor	PLK1 PBD inh
CCOC(=O)c1cnc2ccc(OC)cc2c1Nc1ccc2c(c1)OCCO2	-9%	5%	18µM*	?	33%	-4%
COc1ccc(CN2C(=O)C(CC(=O)NC3CCCC3)CC(C(=O)N(C)C)=C2C)cc1 (stereo not given)	.	.	-10%	4%	.	-6%
COc1ccc(Cl)cc1NS(=O)(=O)c1ccc2c(c1)NC(=O)CC(=O)N2	3%	1%	-2%	-27%	-3%	.
Cc1nc(C)c(C(=O)NCc2ccc(Cl)cc2)o1	1%	3%	?	?	3%	?
CCOc1ccc(C2C(C(=O)Nc3ccccc3OC)=C(C)Nc3c(C(=O)Nc4cccc(C)c4)cnn32)cc1 (stereo not given)	1%	1%	?	?	15%	.
CCC1CN(C(=O)N2CCC(C(=O)N3CCN(c4ccc(F)cc4)CC3)CC2)c2ccccc2O1 (stereo not given)	-14%	1%	21µM*	13µM*	-3%	.
CCOc1ccc(C(=O)CCC(=O)NCC(=O)Nc2c(C)cccc2C)cc1	2%	-3%[56.1 µM]	6%	-1%	5%	-2%
Cc1cc(S(=O)(=O)NCCCN2CCOCC2)c(Cl)cc1Cl	-3%	.	-16%	-16%	-11%	-4%
CC(C)CCNC(=O)CN1C(=O)c2cccnc2Oc2ccccc21	-2%	-3%	-18%	-4%	-9%	.
O=C(O)c1cccc2c1C(=O)c1cc([N+](=O)[O-])ccc1-2	.	.	?	?	-10%	-5%
COc1ccc(N=C2C(=Nc3ccc(OC)cc3)N(c3ccccc3)C(=S)N2C(=O)c2ccc(Cl)cc2)cc1	-21%	-2%	?	-21%	-13%	-9%
COc1cc(Nc2c3ccccc3nc3ccccc23)cc(OC)c1OC	-28%	.	5.2µM*	7.3µM*	-1%	-8%
CCc1ccc(N2CCN(C(=O)c3ccc(OC)c(OC)c3)CC2)cc1	-1%	7%	13µM*	?	-7%	-7%
COc1cccc2sc(Nc3nc(-c4cc5ccccc5oc4=O)cs3)nc12	-7%	-1%	4.6µM*	4.6µM*	-3%	-10%
CCOC(=O)N1CCC(NC(=O)c2cc(C(=O)NC3CCN(Cc4ccccc4)CC3)ccc2CO)CC1	2%	4%	-24%	1.8µM*	32%	-11%
COc1ccc2c(c1)CC=C1C2CCC2(C)C(=O)C(=NO)CC12 (stereo not given)	.	.	?	?	-14%	-3%
CC(C)CN1CCC(=O)N([C@H](COc2ccccc2)c2ccccc2)CC1	-4%	.	22µM*	?	-11%	-6%
